PubChem BioAssay AID1159580 (chemical genetic matrix, 2015)
Where “and” joins values, the source holds several entries; their conditions need not be identical. Equal values may be shown once. Screen size: about 5,500 compounds; about 2,000 (36%) were called active. Another 18% or so got no clear call; they are omitted. Rule as the data show it: active = normalized growth mostly below about 0.91 (no sharp cut-off); inconclusive = no clear call, values can overlap the other calls; inactive = mostly above about 0.92. This is one part of the list.

Experiment: chemical genetic growth profiling, strain panel (AID 1159580);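 also: tested at 20 µM; growth read once vehicle control cultures reached saturation at 30 °C; 1 = growth at the plate median or of vehicle wells; lower values mean less growth of the strain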
Conditions: S. cerevisiae deletion strains, growth OD

Measured: normalized growth

COc1ccc(-c2coc3cc(O)ccc3c2=O)cc1
inactive: locus YAL021C, strain ccr4, active compounds read low 1 | locus YAL026C, strain drs2, active compounds read low 0.943 | locus YAL030W, strain snc1, active compounds read low 0.986 | locus YBL061C, strain skt5, active compounds read low 0.983 | locus YBR009C, strain hhf1, active compounds read low 0.953 | locus YBR023C, strain chs3, active compounds read low 0.98 | locus YBR171W, strain sec66, active compounds read low 0.973 | locus YBR229C, strain ROT2, active compounds read low 0.967 | locus YBR231C, strain swc5, active compounds read low 0.964 | locus YBR279W, strain paf1, active compounds read low 0.993 | locus YCL011C, strain gbp2, active compounds read low 0.965 | locus YCL016C, strain dcc1, active compounds read low 0.974 | locus YCL029C, strain bik1, active compounds read low 0.949 | locus YCL061C, strain MRC1, active compounds read low 0.959 | locus YCL069W, strain vba3, active compounds read low 0.98 | locus YCR088W, strain abp1, active compounds read low 0.982 | locus YDL005C, strain med2, active compounds read low 0.982 | locus YDL035C, strain GPR1, active compounds read low 0.933 | locus YDL040C, strain nat1, active compounds read low 0.985 | locus YDL074C, strain BRE1, active compounds read low 0.839 | locus YDL101C, strain DUN1, active compounds read low 0.916 | locus YDL185W, strain tfp1, active compounds read low 0.964 | locus YDR001C, strain nth1, active compounds read low 0.978 | locus YDR069C, strain doa4, active compounds read low 1.01 | locus YDR101C, strain arx1, active compounds read low 0.941 | locus YDR137W, strain rgp1, active compounds read low 0.906 | locus YDR159W, strain sac3, active compounds read low 0.955 | locus YDR162C, strain NBP2, active compounds read low 0.894 | locus YDR195W, strain ref2 1.13 | locus YDR297W, strain sur2, active compounds read low 0.978 | locus YDR334W, strain swr1, active compounds read low 0.989 | locus YDR335W, strain msn5, active compounds read low 0.99 | locus YDR388W, active compounds read low 0.964 | locus YEL003W, strain gim4, active compounds read low 0.977 | locus YEL037C, strain rad23, active compounds read low 0.983 | locus YEL061C, strain CIN8 (second series), active compounds read low 0.986 | locus YER015W, strain faa2, active compounds read low 0.989 | locus YER016W, strain bim1, active compounds read low 0.979 | locus YER110C, active compounds read low 0.974 | locus YER111C, strain swi4, active compounds read low 0.992 | locus YER155C, strain BEM2 (second series), active compounds read low 0.907 | locus YER155C, strain BEM2, active compounds read low 0.962 | locus YER167W, strain BCK2, active compounds read low 0.973 | locus YFR010W, strain ubp6, active compounds read low 0.984 | locus YGL167C, strain pmr1, active compounds read low 0.997 | locus YGL173C, strain kem1, active compounds read low 0.979 | locus YGL227W, strain vid30, active compounds read low 0.981 | locus YGL240W, strain doc1, active compounds read low 0.916 | locus YGL253W, strain hxk2, active compounds read low 0.932 | locus YHR013C, strain ard1, active compounds read low 0.977 | locus YHR027C, strain rpn1, active compounds read low 0.995 | locus YHR030C, strain SLT2, active compounds read low 0.975 and 0.906 | locus YHR079C, strain IRE1 (second series), active compounds read low 0.969 | locus YHR079C, strain IRE1, active compounds read low 0.936 | locus YHR094C, strain hxt1, active compounds read low 0.96 | locus YHR129C, strain ARP1, active compounds read low 0.929 | locus YHR142W, strain chs7, active compounds read low 0.893 | locus YIL066C, strain RNR3, active compounds read low 0.957 | locus YIL073C, strain SPO22, active compounds read low 0.886 | locus YIL125W, strain kgd1, active compounds read low 0.966 | locus YIR030C, strain dcg1, active compounds read low 0.961 | locus YJL092W, strain hpr5, active compounds read low 0.974 | locus YJL095W, strain BCK1 (second series), active compounds read low 0.987 | locus YJL095W, strain BCK1, active compounds read low 0.81 and 0.908 | locus YJL115W, strain asf1, active compounds read low 0.998 | locus YJL129C, strain trk1, active compounds read low 0.954 | locus YJL134W, strain LCB3, active compounds read low 0.98 | locus YJL154C, strain vps35, active compounds read low 0.982 | locus YJL164C, strain tpk1, active compounds read low 0.943 | locus YJL166W, strain qcr8, active compounds read low 0.951 | locus YJL168C, strain set2, active compounds read low 0.977 | locus YJL187C, strain SWE1 (second series), active compounds read low 0.879 | locus YJL187C, strain SWE1, active compounds read low 0.984 | locus YJR066W, strain TOR1, active compounds read low 0.836 | locus YKL009W, strain mrt4, active compounds read low 0.914 | locus YKL068W, active compounds read low 0.965 | locus YKL085W, strain MDH1 (second series), active compounds read low 0.968 | locus YKL085W, strain MDH1, active compounds read low 0.968 | locus YKL160W, strain elf1, active compounds read low 0.942 | locus YKR026C, strain gcn3, active compounds read low 0.981 | locus YKR091W, strain srl3, active compounds read low 0.984 | locus YLL001W, strain dnm1, active compounds read low 0.954 | locus YLL026W, active compounds read low 0.977 | locus YLL041C, strain sdh2, active compounds read low 0.983 | locus YLR027C, strain aat2, active compounds read low 0.965 | locus YLR039C, strain RIC1, active compounds read low 0.784 | locus YLR058C, strain SHM2, active compounds read low 0.906 | locus YLR102C, strain apc9, active compounds read low 0.975 | locus YLR113W, strain HOG1, active compounds read low 0.992 | locus YLR221C, strain rsa3, active compounds read low 0.929 | locus YLR258W, strain gsy2, active compounds read low 0.99 | locus YLR262C, strain YPT6 (second series), active compounds read low 0.881 | locus YLR268W, strain sec22, active compounds read low 0.9 | locus YLR320W, strain mms22, active compounds read low 0.919 | locus YLR342W, strain FKS1 (second series), active compounds read low 0.876 | locus YLR342W, strain FKS1, active compounds read low 0.975 | locus YLR357W, strain rsc2, active compounds read low 0.95 | locus YLR371W, strain rom2, active compounds read low 0.993 | locus YLR384C, strain iki3, active compounds read low 0.989 | locus YML016C, strain PPZ1, active compounds read low 0.959 | locus YML032C, strain rad52, active compounds read low 0.933 | locus YML120C, strain ndi1, active compounds read low 0.955 | locus YML124C, strain tub3, active compounds read low 0.974 | locus YMR058W, strain fet3, active compounds read low 0.952 | locus YMR078C, strain ctf18, active compounds read low 0.961 | locus YMR125W, strain sto1, active compounds read low 0.98 | locus YMR129W, active compounds read low 0.981 | locus YMR205C, strain PFK2, active compounds read low 0.972 | locus YMR223W, strain ubp8, active compounds read low 0.913 | locus YMR231W, strain pep5, active compounds read low 1 | locus YMR307W, strain GAS1, active compounds read low 0.706 | locus YNL067W, strain RPL9B, active compounds read low 0.87 | locus YNL071W, strain lat1, active compounds read low 0.924 | locus YNL183C, strain NPR1, active compounds read low 0.872 | locus YNL209W, strain ssb2, active compounds read low 0.987 | locus YNL248C, strain rpa49, active compounds read low 0.94 | locus YNL250W, strain rad50, active compounds read low 0.944 | locus YNL271C, strain bni1, active compounds read low 0.941 | locus YNL298W, strain CLA4, active compounds read low 0.928 | locus YNL322C, strain KRE1 (second series), active compounds read low 0.979 | locus YNR049C, strain mso1, active compounds read low 0.986 | locus YNR052C, strain pop2, active compounds read low 0.927 | locus YOL012C, strain htz1 0.948 | locus YOL147C, strain pex11, active compounds read low 0.934 | locus YOR001W, strain rrp6, active compounds read low 0.952 | locus YOR061W, strain CKA2, active compounds read low 0.985 | locus YOR069W, strain VPS5, active compounds read low 0.927 | locus YOR070C, strain gyp1, active compounds read low 0.975 | locus YOR080W, strain dia2, active compounds read low 0.993 | locus YOR083W, strain WHI5, active compounds read low 0.91 | locus YOR106W, strain vam3, active compounds read low 0.915 | locus YOR136W, strain idh2, active compounds read low 0.95 | locus YOR144C, strain elg1, active compounds read low 0.968 | locus YOR184W, strain ser1, active compounds read low 0.931 | locus YOR231W, strain MKK1, active compounds read low 0.934 | locus YOR265W, strain rbl2, active compounds read low 0.999 | locus YOR270C, strain vph1, active compounds read low 0.807 | locus YOR290C, strain snf2, active compounds read low 0.88 | locus YOR316C, strain cot1, active compounds read low 0.96 | locus YPL051W, strain arl3, active compounds read low 0.943 | locus YPL078C, strain atp4, active compounds read low 0.905 | locus YPL106C, strain sse1, active compounds read low 0.984 | locus YPL240C, strain hsp82, active compounds read low 0.984 | locus YPL241C, strain CIN2, active compounds read low 0.998 | locus YPL256C, strain CLN2, active compounds read low 0.922 | locus YPR119W, strain clb2, active compounds read low 0.973 | locus YPR141C, strain kar3, active compounds read low 0.967 | locus YPR167C, strain met16, active compounds read low 0.93 | strain wtn01, active compounds read low 0.911
active: locus YBR021W, strain FUR4, active compounds read low 0.751 | locus YDL192W, strain arf1, active compounds read low 0.912 | locus YDR318W, strain mcm21, active compounds read low 0.896 | locus YDR392W, strain spt3, active compounds read low 0.726 | locus YDR502C, strain sam2, active compounds read low 0.878 | locus YGL078C, strain dbp3, active compounds read low 0.91 | locus YGL086W, strain mad1, active compounds read low 0.884 | locus YGL248W, strain PDE1, active compounds read low 0.853 | locus YGR135W, strain pre9, active compounds read low 0.821 | locus YGR252W, strain gcn5, active compounds read low 0.698 | locus YHR200W, strain rpn10, active compounds read low 0.904 | locus YKR001C, strain vps1, active compounds read low 0.837 | locus YLR330W, strain CHS5, active compounds read low 0.896 | locus YLR418C, strain cdc73, active compounds read low 0.74 | locus YNL233W, strain BNI4, active compounds read low 0.827 | locus YNL307C, strain MCK1, active compounds read low 0.847 | locus YPR163C, strain tif3, active compounds read low 0.794
